Experimental data: the supplement of paper PMC7156485
± gives the standard deviation of the averaged measurements.

What was measured:
Conditions in all cases: concentration: 10 µM; 24 h
HCC1569 [1] = assay: cell number relative to DMSO (% of DMSO); higher = more cells (less growth inhibition / toxicity)
How it was run: (§1)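 H1.0 nuclear intensity or cell number is expressed as percent of the plate control, with the median of replicates taken. HCC1569 and TDF cells were treated with compounds at 10 µM for 24 h at 37 °C, in triplicate, then fixed and immunostained for H1.0 with DAPI as a nuclear stain. HCC1569 values were smoothed to correct for positional effects.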

TDF [2] = assay: as above
How it was run: as §1

TDF [3] = assay: H1.0 immunofluorescence intensity relative to DMSO (% of DMSO); higher = stronger H1.0 induction, active = 120 or more
How it was run: as §1

HCC1569 [4] = assay: H1.0 immunofluorescence intensity relative to DMSO (% of DMSO); higher = stronger H1.0 induction, active = 140 or more
How it was run: as §1
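Wherever H1.0 immunofluorescence intensity relative to DMSO is given: TDF is a line of transformed human dermal fibroblasts of mesenchymal origin.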
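Wherever cell number relative to DMSO is given: TDF denotes transformed human dermal fibroblasts of mesenchymal origin.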

Row | SMILES | cell number (HCC1569 [1]) | cell number (TDF [2]) | H1.0 immunofluorescence intensity (TDF [3]) | H1.0 immunofluorescence intensity (HCC1569 [4])
1 | CS(=N)(=O)CCC(N)C(=O)O [L-Methionine sulfoximine] | 103 | 94 | 92.5 (inactive) | 98.4 (inactive)
2 | CC(C)C1(NC(=O)C2CC3c4cccc5[nH]cc(c45)CC3N(C)C2)OC2(O)C3CCCN3C(=O)C(Cc3ccccc3)N2C1=O (stereo not given) [Dihydroergocristine] | 104 | 100 | 90.4 (inactive) | 117 (inactive)
3 | CCCCCC=CCC=CCC=CCC=CCCCC(=O)NCCO [Anandamide (20:4, n-6)] | 103 | 94.1 | 99.2 (inactive) | 96.7 (inactive)
4 | Cl.Clc1cc(I)cc(Cl)c1NC1=NCCN1 [p-Iodoclonidine hydrochloride] | 102 | 101 | 94.9 (inactive) | 85.2 (inactive)
5 | C=C1C(C)C2C(Cc3ccccc3)NC(=O)C23C(OC(C)=O)C=CC(C)(O)C(=O)C(C)CC=CC3C1O (stereo not given) [Cytochalasin D] | 69.1 | 45.1 | 212 (active) | 204 (active)
6 | CC(C)CC(NP(=O)([O-])OC1OC(C)C(O)C(O)C1O)C(=O)NC(Cc1c[nH]c2ccccc12)C(=O)[O-].[Na+].[Na+] (stereo not given) [Phosphoramidon disodium] | 99.6 | 110 | 90.6 (inactive) | 102 (inactive)
7 | CC(O)C(C)OC(=O)C1CC2c3cccc4c3c(cn4C(C)C)CC2N(C)C1.O=C(O)C=CC(=O)O (stereo not given) [LY-53,857 maleate] | 107 | 107 | 96.5 (inactive) | 90.5 (inactive)
8 | CCN(CC)C(=O)NC1CC2c3cccc4[nH]cc(c34)CC2N(C)C1 (stereo not drawn) [R(+)-Terguride] | 101 | 110 | 91.9 (inactive) | 99.5 (inactive)
9 | CCC1CN2CCc3cc(OC)c(OC)cc3C2CC1CC1NCCc2cc(OC)c(OC)cc21.Cl.Cl (stereo not given) | 60 | 27 | 120 (inactive) | 100 (inactive)
10 | NC1CC1c1ccccc1 (stereo not given) [Tranylcypromine] | 102 | 117 | 109 (inactive) | 96 (inactive)
11 | Br.C=CCN1CCc2cccc3c2C1Cc1ccc(O)c(O)c1-3 (stereo not drawn) [R(-)-N-Allylnorapomorphine hydrobromide] | 84.8 | 85.6 | 104 (inactive) | 110 (inactive)
12 | C=CC1CN2CCC1CC2C(O)c1ccnc2ccccc12 (single isomer, unassigned; (+)) [(+)-Cinchonine] | 101 | 106 | 98.9 (inactive) | 91.1 (inactive)
13 | C=CC1CN2CCC1CC2C(O)c1ccnc2ccccc12 (single isomer, unassigned; (-)) [(-)-Cinchonidine] | 100 | 99.7 | 101 (inactive) | 100 (inactive)
14 | CCOC(=O)c1ncn2c1C1CCCN1C(=O)c1cc(OC)ccc1-2 (stereo not given) | 103 | 108 | 88.2 (inactive) | 102 (inactive)
15 | COC1C(O)C(C)OC(OC2CCC3(C=O)C(CCC4C3CCC3(C)C(C5=CC(=O)OC5)CCC43O)C2)C1O (stereo not given) [Peruvoside] | 52.3 | 44 | 107 (inactive) | 106 (inactive)
16 | CC12CCC3C(CCC4=C(O)C(=O)CCC43C)C1CCC2=O (stereo not given) [4-Androsten-4-ol-3,17-dione] | 102 | 96.7 | 93.4 (inactive) | 89.7 (inactive)
17 | C[N+]1(C)C2CCC1CC(OC(=O)c1c[nH]c3ccccc13)C2.[I-] (stereo not given) [3-Tropanylindole-3-carboxylate methiodide] | 100 | 106 | 95.5 (inactive) | 114 (inactive)
18 | CCCCCC=CCC=CCC=CCC=CCCCC(=O)NCCc1ccc(O)c(O)c1 [Arachidonyl dopamine] | 87.9 | 91.8 | 94.9 (inactive) | 124 (inactive)
19 | COc1ccc(C(=O)N2CCCC2=O)cc1 [Aniracetam] | 100.1 ± 0.23 | 97.8 ± 14 | 92.7 (inactive) | 95 (inactive)
20 | CCCN1CCCC(c2cccc(O)c2)C1.Cl (stereo not drawn) [S(-)-3PPP hydrochloride] | 99.1 | 110 | 94.8 (inactive) | 104 (inactive)
21 | COC1CC(CC2CCC(C)C(C(C)C(=O)[O-])O2)OC2(OC(C)(C3CCC(C)(C4OC(C5OC(O)(CO)C(C)CC5C)CC4C)O3)CC2C)C1C.[Na+] (stereo not given) [Nigericin] | 53.3 | 68.8 | 122 (active) | 183 (active)
22 | CCCCCCC(C)(C)c1ccc(C2CC(O)CCC2CCCO)c(O)c1 (stereo not given) | 99.3 | 109 | 91.7 (inactive) | 93 (inactive)
23 | O=C(O)c1nn(Cc2ccc(Cl)cc2Cl)c2ccccc12 [Lonidamine] | 107 | 96.2 | 94.3 (inactive) | 92.3 (inactive)
24 | CC1(C(=O)O)CCCC2(C)c3cc(O)ccc3CCC12 (stereo not given) [Podocarpic acid] | 100 | 102 | 101 (inactive) | 85.3 (inactive)
25 | CN(C)C(=O)Oc1cc(OC(=O)N(C)C)cc(C(O)CNC(C)(C)C)c1.Cl (stereo not given) | 104 | 104 | 91.4 (inactive) | 101 (inactive)

Row | SMILES | cell number (HCC1569 [1]) | cell number (TDF [2]) | H1.0 immunofluorescence intensity (TDF [3]) | H1.0 immunofluorescence intensity (HCC1569 [4])
26 | CCCCCC=CCC=CCC=CCC=CCCCC(=O)NCC(=O)O [N-Arachidonylglycine] | 108 | 98.1 | 95.7 (inactive) | 95.8 (inactive)
27 | CC1OC(=O)C2CC3CCCCC3C(C=CC3CCCC(C)N3C)C12 (stereo not given) [Himbacine] | 103 | 107 | 92.4 (inactive) | 87.4 (inactive)
28 | CCC(C)C1OC2(C=CC1C)CC1CC(CC=C(C)C(OC3CC(OC)C(OC4CC(OC)C(O)C(C)O4)C(C)O3)C(C)C=CC=C3COC4C(O)C(C)=CC(C(=O)O1)C34O)O2 (stereo not given) [Abamectin] | 101 | 94.4 | 101 (inactive) | 103 (inactive)
29 | CCC1(c2ccc(N)cc2)CCC(=O)NC1=O (racemic) | 98.8 | 109 | 85.7 (inactive) | 89.1 (inactive)
30 | O=c1[nH]c2ccccc2n1C1CCN(CCCC(c2ccc(F)cc2)c2ccc(F)cc2)CC1 [Pimozide] | 81.2 ± 11 | 90.7 ± 1.7 | 107 (inactive) | 144 (active)
31 | CC12CCC3C(CCC4(O)CC(O)CCC34C=O)C1(O)CCC2C1=CC(=O)OC1 (stereo not given) [Strophantidin] | 67 | 56.2 | 123 (active) | 115 (inactive)
32 | [Cl-].c1ccc2c(c1)[I+]c1ccccc1-2 [Diphenyleneiodonium chloride] | 61.4 | 34 | 123 (active) | 125 (inactive)
33 | CC(N)C(O)c1ccc(O)c(O)c1 (single isomer, unassigned; (-)) [(-)-alpha-Methylnorepinephrine] | 99.4 | 98.5 | 85.9 (inactive) | 93.1 (inactive)
34 | NCC1(CC(=O)O)CCCCC1 [Gabapentin] | 104 ± 4.7 | 108 ± 6.5 | 94.7 (inactive) | 93.5 (inactive)
35 | CN1CCc2cc3c(cc2C1C1OC(=O)c2c1ccc1c2OCO1)OCO3 (single isomer, unassigned; (+)) [(+)-Bicuculline] | 92.1 ± 16 | 89.1 ± 15 | 98.9 (inactive) | 92.6 (inactive)
36 | CCN(C)C(=O)Oc1cccc([C@H](C)N(C)C)c1.O=C(O)C(O)C(O)C(=O)O | 98.4 | 98.9 | 106 (inactive) | 96.1 (inactive)
37 | CSC(=S)NCc1c[nH]c2ccccc12 [Brassinin] | 100 | 90.8 | 97.9 (inactive) | 99.7 (inactive)
38 | CC1=C(C)C(=O)C(CCC(C)(O)CCCC(C)CCCC(C)CCCC(C)C)=C(C)C1=O (racemic) | 99 | 104 | 98.7 (inactive) | 101 (inactive)
39 | COc1ccc2c(c1)N1C(C=C(C)C)OOC(C)(C)CC3C1C2C(O)C1(O)C(=O)N2CCCC2C(=O)N31 (stereo not given) [Verruculogen] | 102 | 106 | 96.9 (inactive) | 98.1 (inactive)
40 | Cc1cccc(C)c1NC1=NCCCS1.Cl [Xylazine hydrochloride] | 100 | 118 | 99.9 (inactive) | 111 (inactive)
41 | CP(=O)(O)CCCN.Cl | 102 | 98.3 | 92.5 (inactive) | 107 (inactive)
42 | Br.CC(Cc1ccc(O)cc1)NCC(O)c1cc(O)cc(O)c1 (stereo not given) [Fenoterol hydrobromide] | 104 | 105 | 88.3 (inactive) | 112 (inactive)
43 | CCn1cnc2c(Nc3cccc(Cl)c3)nc(NC3CCCCC3N)nc21.Cl (stereo not given) | 53 | 21.5 | 132 (active) | 101 (inactive)
44 | O=c1c2ccccc2[se]n1-c1ccccc1 [Ebselen] | 102.1 ± 0.14 | 97.7 ± 1.2 | 102 (inactive) | 114 (inactive)
45 | NC(CCCCCP(=O)(O)O)C(=O)O (racemic) | 102 | 105 | 96.9 (inactive) | 98.4 (inactive)
46 | O=P([O-])(O)C(Cl)(Cl)P(=O)([O-])O.[Na+].[Na+] [Clodronic acid] | 101 | 101 | 93.4 (inactive) | 96.4 (inactive)
47 | CCCCCC=CCC(C=CC=CCC=CCCCC(=O)O)OO (stereo not given) | 102 | 101 | 102 (inactive) | 99.8 (inactive)
48 | CN1C2CC(OC(=O)C(CO)c3ccccc3)CC1C1OC12 (stereo not given) [Scopolamine] | 102 | 105 | 94.4 (inactive) | 96.7 (inactive)
49 | CC12CCC3C(CCC4=CC(=O)CCC43C)C1CCC2=O (stereo not given) [4-Androstene-3,17-dione] | 95.3 | 113 | 101 (inactive) | 90 (inactive)
50 | COc1ccc(CCN2CCC(Nc3nc4ccccc4n3Cc3ccc(F)cc3)CC2)cc1 [Astemizole] | 88.6 | 89 | 109 (inactive) | 143 (active)
